Data from PubChem BioAssay.
Records with an inconclusive call do not appear. Calls of active or inactive are those of the source.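 How the source made its calls, unless noted: active means RAM network inhibition above 8.4% in each of two replicates, 3 SD over the compound average; inconclusive means above 8.4% inhibition in only one replicate; inactive means 8.4% inhibition or less in each replicate.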

Experiments:
[1] = molecular target: Pantothenate synthetase (Mycobacterium tuberculosis (strain ATCC 25618 / H37Rv)) (UniProt P9WIL5); test: Recombinant Mtb pantothenate synthetase (PanC) inhibitors, coupled enzyme, confirmatory (AID 375; call rule not given here;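 further: 0% = full reaction with vehicle and 100% = no enzyme background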); settings: coupled enzyme assay; at 10 µM, stronger effect = higher value
Chain of Pantothenate synthetase (Mycobacterium tuberculosis (strain ATCC 25618 / H37Rv)) (P9WIL5 whole entry, looked up): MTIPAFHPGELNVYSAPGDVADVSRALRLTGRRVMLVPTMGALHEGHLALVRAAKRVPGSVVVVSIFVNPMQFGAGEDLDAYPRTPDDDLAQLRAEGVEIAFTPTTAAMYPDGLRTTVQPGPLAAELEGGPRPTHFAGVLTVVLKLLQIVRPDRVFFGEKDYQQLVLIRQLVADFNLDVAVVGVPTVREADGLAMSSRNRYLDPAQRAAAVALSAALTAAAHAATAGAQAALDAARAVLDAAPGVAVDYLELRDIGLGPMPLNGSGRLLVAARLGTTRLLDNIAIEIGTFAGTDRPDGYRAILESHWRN

[2] = reducers of endogenous Her2 protein level, primary screen, SKBR3 breast tumor cells, AlphaScreen, ATP viability (AID 461;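 active means Her2 level under about 52% in both replicate screens, with viability over 70% of control, limit read from the data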;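 on Her2 level: lower value means less Her2 protein in the cells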;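 on viability: percent of carrier control wells set as 100% viability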); settings: 18-24 h, measured here: SKBR3 viability, ATP luminescence, at 10 µM
[3] = molecular target: Receptor tyrosine-protein kinase erbB-2 (Homo sapiens) (UniProt P04626); test: as above; settings: 18-24 h, at 10 µM, stronger effect = lower value
Chain of Receptor tyrosine-protein kinase erbB-2 (Homo sapiens) (P04626 whole entry, looked up): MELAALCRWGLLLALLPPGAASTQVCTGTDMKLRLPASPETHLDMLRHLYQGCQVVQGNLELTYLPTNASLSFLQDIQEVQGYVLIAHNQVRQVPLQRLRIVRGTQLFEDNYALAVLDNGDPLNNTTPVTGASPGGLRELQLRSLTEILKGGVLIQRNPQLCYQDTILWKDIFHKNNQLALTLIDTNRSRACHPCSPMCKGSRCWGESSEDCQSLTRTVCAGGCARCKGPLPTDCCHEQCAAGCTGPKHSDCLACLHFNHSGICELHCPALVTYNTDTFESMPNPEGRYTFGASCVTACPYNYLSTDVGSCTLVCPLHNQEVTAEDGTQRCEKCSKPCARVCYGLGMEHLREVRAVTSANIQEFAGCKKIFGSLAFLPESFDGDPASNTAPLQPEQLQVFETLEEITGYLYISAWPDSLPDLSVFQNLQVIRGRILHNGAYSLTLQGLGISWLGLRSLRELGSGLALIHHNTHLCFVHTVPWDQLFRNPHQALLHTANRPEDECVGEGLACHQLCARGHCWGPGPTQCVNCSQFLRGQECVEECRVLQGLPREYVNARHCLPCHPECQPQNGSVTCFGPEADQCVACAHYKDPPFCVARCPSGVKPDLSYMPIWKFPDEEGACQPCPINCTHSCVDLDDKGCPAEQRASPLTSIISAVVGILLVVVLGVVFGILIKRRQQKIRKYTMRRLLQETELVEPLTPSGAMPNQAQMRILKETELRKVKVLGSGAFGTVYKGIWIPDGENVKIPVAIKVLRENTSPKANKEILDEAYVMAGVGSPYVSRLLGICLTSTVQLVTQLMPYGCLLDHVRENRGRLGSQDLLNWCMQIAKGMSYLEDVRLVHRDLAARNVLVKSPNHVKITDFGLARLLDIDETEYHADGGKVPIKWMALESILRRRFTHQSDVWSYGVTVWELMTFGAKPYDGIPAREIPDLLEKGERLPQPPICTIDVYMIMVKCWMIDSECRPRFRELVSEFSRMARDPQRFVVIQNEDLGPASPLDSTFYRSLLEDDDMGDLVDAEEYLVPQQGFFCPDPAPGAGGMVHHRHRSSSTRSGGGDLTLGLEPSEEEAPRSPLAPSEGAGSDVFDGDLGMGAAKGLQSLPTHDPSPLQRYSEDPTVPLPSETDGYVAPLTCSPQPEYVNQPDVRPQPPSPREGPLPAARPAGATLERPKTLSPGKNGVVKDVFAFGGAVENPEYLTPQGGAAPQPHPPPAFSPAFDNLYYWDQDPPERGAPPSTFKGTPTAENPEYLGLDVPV

[4] = SK-BR-3 cell growth inhibitors, pilot screen, 24 h, human (AID 572;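 active means viability at or below 10% of carrier control in both of two separate runs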;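 further: compound exposure lasted between 18 and 24 h rather than exactly 24 h; 100% = carrier-treated control wells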); settings: SK-BR-3 viability, CellTiter-Glo luminescence, at 10 µM, stronger effect = lower value
[5] = HUVEC growth inhibition – cell-based, human, primary screen (AID 575;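 active means viability at or below 30% in both replicate assays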;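 further: 100% = median of untreated cell wells with 0.1% DMSO on each plate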); settings: HUVEC proliferation, CellTiter-Glo luminescence, 72 h; at 10 µM; stronger effect = lower value
[6] = growth inhibitors of H69AR lung tumor, primary screen, human, duplicate replicates (AID 580;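 active means viability at or under a set limit in both replicates, limit being median viability minus 3 SD, cut at about 48% in these data, passing the limit was not always enough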;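 further: 100% = mean luminescence of untreated wells and 0% = no signal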); settings: H69AR lung tumor cells viability, ATP luminescence, 72 h; at 10 µM; stronger effect = lower value
[7] = reversal of MRP1-mediated doxorubicin resistance, pilot screen, H69AR cells, doxorubicin co-treatment (AID 601;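 active means viability loss from added drug above about 55%, and viability with drug at most 40%, in both replicates, limit read from the data, passing the limit was not always enough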); settings: CellTiter-Glo, 72 h, at 10 µM; for differential viability (reversal): stronger effect = higher value
[8] = 384-well plate pilot, post-Golgi transport modulator project, inhibition of yeast transport mutant growth (AID 636; in the data active means inhibition above about 31%); settings: absorbance 615 nm, about 18 h, stronger effect = higher value
[9] = growth suppression of yeast trafficking mutant, preliminary HTS, modulators of trafficking downstream of Golgi apparatus project, 1536-format plate, OD 615 nm (AID 637; in the data active means inhibition above about 30%); settings: yeast transport mutant growth, absorbance 615 nm, 18 h; stronger effect = higher value
[10] = OD615 S. cerevisiae growth inhibition, permissive medium, pilot counter-assay, permissive growth control for S. cerevisiae lifespan shortening project (AID 705;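 active means growth inhibition above 25% in both replicates, a cutoff set 3 SD above the mean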); settings: OD615, 24 h, at 10 µM, stronger effect = higher value
[11] = Restrictive medium S. cerevisiae growth inhibition, OD615, pilot screen of yeast lifespan reduction project, restrictive growth control (AID 706;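 active means growth inhibition above a set limit, 3 SD over mean compound inhibition, in both replicates, cut at about 43% in these data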;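 further: modified DeaD lifespan yeast strain shifted to restrictive glucose medium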); settings: OD615, 48 h, at 10 µM, stronger effect = higher value
[12] = viability gain of MRP-1-high H69AR cells under doxorubicin, pilot screen, MRP-1 activator project, CellTiter-Glo, duplicate (AID 807;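 active means viability increase at or above a cutoff of the median across tested compounds plus 3 SD, cut at about 8.5% in these data, passing the limit was not always enough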;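 further: compound pretreatment 18-22 h then 72 h combined with doxorubicin; 0% = doxorubicin alone and 100% = vehicle without doxorubicin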); settings: H69AR viability with doxorubicin, CellTiter-Glo luminescence; at 10 µM; stronger effect = higher value
[13] = growth suppression of beta-catenin knockout HCT116, pilot screen, human colon tumor cells (AID 823;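 active means cell viability at or below a set limit in both duplicate runs, the limit being the all-compound median minus 4 SD, cut at about 23% in these data, passing the limit was not always enough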;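 further: 0% = wells killed by 20 µM Hyamine and 100% = untreated DMSO cell wells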); settings: CellTiter-Glo, 60 h, at 10 µM, stronger effect = lower value
[14] = growth suppression of PTEN-deleted HCT116, pilot screen, cell-based, HCT116 clonal line, CellTiter-Glo (AID 824;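 active means viability at or below 27.92% in each of two runs, the all-compound median minus 4 SD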;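 further: 0% = 20 µM Hyamine control and 100% = vehicle cell control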); settings: 60 h, at 10 µM, stronger effect = lower value
[15] = inhibitors of the yeast RAM network, pilot screen, dse1pr::URA3 reporter, 5-FOA selection (AID 869;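 active means inhibition over a set limit, the all-compound mean plus 3 SD, in both replicate runs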;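 further: 0% = DMSO wells with no growth and 100% = 10 µM 1-NA-PP1 with full growth; RAM network block rescues cells from 5-FOA so hits raise OD615 growth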); settings: S. cerevisiae dse1pr::URA3 5-FOA growth, OD615, 2 d, at 10 µM, stronger effect = higher value
[16] = RAM signaling pathway blockade in yeast – S. cerevisiae, Pdr1DBD-CYC8 efflux-inhibited sensitized strain, primary screen (AID 1298);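 further: 0% = DMSO untreated cells without growth and 100% = 10 µM 1-NA-PP1 full growth; higher means more yeast growth rescued from 5-FOA killing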; settings: S. cerevisiae cbk1-as DSE1-URA3 strain, 5-FOA growth OD615, 2 d; at 50 µM; stronger effect = higher value
[17] = H69AR cells + 2 uM doxorubicin, measured here: viability with 2 uM doxorubicin, stronger effect = lower value
[18] = H69AR cells, compound alone cytotoxicity

SMILES	inhibition [1]	viability [2] [%]	Her2 level [3]	viability [4]	viability [5]	viability [6]	differential viability (reversal) ([7]; H69AR cells + 2 uM doxorubicin)	viability [7, 17] [%]	viability [7, 18] [%]	inhibition [8]	inhibition [9]	growth inhibition [10]	growth inhibition [11]	viability increase [12]	viability [13]	viability [14]	inhibition [15]	RAM network inhibition [16]
Cc1ccc(CC2C(=O)N(C)C(=O)N(C)C2=O)s1	0% (inactive)	106	119% (inactive)	106% (inactive)	82.8% (inactive)	95.4% (inactive)	7.06% (inactive)	88.3	95.4	-3.77% (inactive)	-1.67% (inactive)	-2.9% (inactive)	3.58% (inactive)	0.21% (inactive)	100% (inactive)	99.6% (inactive)	-0.01% (inactive)	4.4% (inactive)
c1ccc(C2NCc3ccccc3-n3cccc32)cc1 (configuration not stated)	0% (inactive)	86	93.5% (inactive)	86% (inactive)	104% (inactive)	84.2% (inactive)	5.83% (inactive)	78.4	84.2	-4.53% (inactive)	1.67% (inactive)	-19% (inactive)	-22.7% (inactive)	-3.44% (inactive)	68.2% (inactive)	78.5% (inactive)	2.53% (inactive)	2.46% (inactive)
O=P(OCC(F)(F)C(F)F)(N1CCCCC1)N1CCCCC1	3% (inactive)	104	108% (inactive)	104% (inactive)	106% (inactive)	117% (inactive)	17.1% (inactive)	99.9	117	2.67% (inactive)	-7.9% (inactive)	-8.86% (inactive)	-5.09% (inactive)	-0.61% (inactive)	89% (inactive)	95.5% (inactive)	0.595% (inactive)	3.2% (inactive)
Cc1nc2ccccc2c(=O)n1-c1ccc(F)cc1	0% (inactive)	104	90% (inactive)	104% (inactive)	93.6% (inactive)	96.1% (inactive)	11.5% (inactive)	84.6	96.1	-5.32% (inactive)	1.5% (inactive)	-2.1% (inactive)	4.13% (inactive)	-0.87% (inactive)	97.7% (inactive)	100% (inactive)	1.44% (inactive)	1.29% (inactive)
CCOC(=O)N(CC)c1ccc(C(O)(C(=O)OCC)C(F)(F)F)cc1 (configuration not stated)	–	–	–	–	–	–	–	–	–	–	–	-2.74% (inactive)	-2.65% (inactive)	-0.35% (inactive)	92.5% (inactive)	95.3% (inactive)	0.745% (inactive)	0.46% (inactive)
O=C(c1cccs1)C1CN2CCC1CC2 (configuration not stated)	0% (inactive)	89.5	122% (inactive)	89.5% (inactive)	94.3% (inactive)	106% (inactive)	13.5% (inactive)	92.8	106	0.65% (inactive)	-4.33% (inactive)	-13.4% (inactive)	-12.2% (inactive)	-0.68% (inactive)	97.3% (inactive)	103% (inactive)	0.375% (inactive)	5.95% (inactive)
Cc1cccc(-n2c(-c3ccco3)nc3ccccc3c2=O)n1	0% (inactive)	105	98.5% (inactive)	105% (inactive)	111% (inactive)	87.9% (inactive)	-2.13% (inactive)	90	87.9	-0.54% (inactive)	49.3% (active)	-16.8% (inactive)	-15.7% (inactive)	0.12% (inactive)	108% (inactive)	99.7% (inactive)	0.505% (inactive)	0.8% (inactive)
CCCCn1c(C)c(C(=O)OCC)c2c(CN3CCOCC3)c(O)ccc21	2% (inactive)	110	92.5% (inactive)	110% (inactive)	58.5% (inactive)	73.3% (inactive)	-6.07% (inactive)	79.4	73.3	-4.34% (inactive)	4.33% (inactive)	-15.6% (inactive)	-9.74% (inactive)	-6.39% (inactive)	68.3% (inactive)	72.6% (inactive)	-0.155% (inactive)	2.5% (inactive)
CC1(C)C(c2ccccc2)=NC(c2cccnc2)=[N+]1[O-]	–	–	–	–	–	–	–	–	–	–	–	-4.62% (inactive)	-3.12% (inactive)	1.13% (inactive)	98.7% (inactive)	89.4% (inactive)	-0.02% (inactive)	-0.36% (inactive)
CCCCCCOc1ccc(CN2CCN(C)CC2)cc1	0% (inactive)	83.5	87% (inactive)	83.5% (inactive)	61.5% (inactive)	77.2% (inactive)	6.76% (inactive)	70.5	77.2	-5.06% (inactive)	3.44% (inactive)	-13.5% (inactive)	-20.8% (inactive)	-5.38% (inactive)	47.7% (inactive)	49% (inactive)	-0.45% (inactive)	0.09% (inactive)
CC1CCCCN1CC(=O)c1ccc2cc[nH]c2c1 (configuration not stated)	–	–	–	–	–	–	–	–	–	–	–	-4.76% (inactive)	3.28% (inactive)	-2.48% (inactive)	98.1% (inactive)	89.4% (inactive)	1.31% (inactive)	2.76% (inactive)
NC(=O)CN1CC(c2ccccc2)CC1=O (configuration not stated)	–	–	–	–	–	–	–	–	–	–	–	-5.56% (inactive)	-19.9% (inactive)	-0.3% (inactive)	105% (inactive)	98% (inactive)	0.295% (inactive)	4.63% (inactive)
Clc1cccc(CN2CCCCC2c2cccnc2)c1 (configuration not stated)	–	–	–	–	–	–	–	–	–	–	–	-8.37% (inactive)	-2.08% (inactive)	0.65% (inactive)	81.9% (inactive)	85.3% (inactive)	1.16% (inactive)	-0.74% (inactive)
O=c1c2ccccc2nc(-c2ccco2)n1-c1ccncc1	–	–	–	–	–	–	–	–	–	–	–	-1.4% (inactive)	3.59% (inactive)	0.16% (inactive)	91.8% (inactive)	97.2% (inactive)	0.635% (inactive)	-0.06% (inactive)
COC(=NC1CCCC1)C(O)c1c[nH]c2ccccc12 (configuration not stated)	0% (inactive)	101	103% (inactive)	101% (inactive)	102% (inactive)	108% (inactive)	1.98% (inactive)	106	108	-0.82% (inactive)	-4.44% (inactive)	-12.2% (inactive)	-12.5% (inactive)	-4.16% (inactive)	–	81.2% (inactive)	0.825% (inactive)	0.62% (inactive)
CCc1ccc(OCCCN=C(C)c2c(O)n(C)c(=O)n(C)c2=O)cc1	0% (inactive)	92	85.5% (inactive)	92% (inactive)	77.7% (inactive)	85.1% (inactive)	1.31% (inactive)	83.8	85.1	-1.95% (inactive)	1.83% (inactive)	-6.49% (inactive)	-4.79% (inactive)	0.23% (inactive)	77.3% (inactive)	80.8% (inactive)	0.12% (inactive)	-0.72% (inactive)
COc1ccccc1/C=C1/C(=N/O)C2CCN1CC2	0% (inactive)	104	102% (inactive)	104% (inactive)	109% (inactive)	104% (inactive)	8.7% (inactive)	95	104	-2.34% (inactive)	0% (inactive)	-14.3% (inactive)	-13.2% (inactive)	-1.4% (inactive)	99.8% (inactive)	99.4% (inactive)	0.7% (inactive)	6.29% (inactive)
CN(C)C(=O)Oc1ccc(-c2nnco2)cc1	–	–	–	–	–	–	–	–	–	–	–	0.38% (inactive)	-1.25% (inactive)	1.79% (inactive)	104% (inactive)	99.7% (inactive)	1.48% (inactive)	0.73% (inactive)
OC12CCCCC1C(c1ccccc1)NCC2 (configuration not stated)	–	–	–	–	–	–	–	–	–	–	–	-3.8% (inactive)	-17.1% (inactive)	-2.28% (inactive)	102% (inactive)	102% (inactive)	3.24% (inactive)	3.17% (inactive)
CC(=O)c1cccc(NC2=NCC(C)S2)c1 (configuration not stated)	–	–	–	–	–	–	–	–	–	–	–	-9.46% (inactive)	-13.1% (inactive)	-0.51% (inactive)	106% (inactive)	93.9% (inactive)	2.77% (inactive)	2.41% (inactive)
CP(C)(=O)CCC(=O)O	0% (inactive)	101	105% (inactive)	101% (inactive)	81.4% (inactive)	100% (inactive)	18.2% (inactive)	82.1	100	-4.94% (inactive)	3.44% (inactive)	-18% (inactive)	-19.2% (inactive)	0.16% (inactive)	101% (inactive)	98.1% (inactive)	0.42% (inactive)	2.22% (inactive)
COc1ccc(OC)c(N2C(=O)NC(=O)C(CCc3ccncc3)(CCc3ccncc3)C2=O)c1	0% (inactive)	105	112% (inactive)	105% (inactive)	91% (inactive)	82.8% (inactive)	-8.92% (inactive)	91.7	82.8	0.79% (inactive)	11.3% (inactive)	-15.9% (inactive)	-9.8% (inactive)	-1.85% (inactive)	94.8% (inactive)	94.2% (inactive)	2.2% (inactive)	0.12% (inactive)
CCCC(C)C1C(C#N)=C(N)Oc2c1c(=O)oc1ccccc21 (configuration not stated)	4% (inactive)	116	106% (inactive)	116% (inactive)	66.8% (inactive)	67.7% (inactive)	-11.5% (inactive)	79.2	67.7	-2.21% (inactive)	-0.33% (inactive)	-16.8% (inactive)	-20.1% (inactive)	-5.21% (inactive)	91.6% (inactive)	97% (inactive)	3.74% (inactive)	8.16% (inactive)
CN1CCN(c2nc3ccccc3c(=O)n2-c2ccccc2)CC1	0% (inactive)	98.5	104% (inactive)	98.5% (inactive)	79.9% (inactive)	86.3% (inactive)	-3.29% (inactive)	89.6	86.3	0.64% (inactive)	-1.17% (inactive)	-13.4% (inactive)	-1.59% (inactive)	-2.67% (inactive)	98.1% (inactive)	99.3% (inactive)	2.02% (inactive)	1.34% (inactive)
